ssDAF12 agonist – S. stercoralis DAF-12 nuclear receptor activators, primary screen, cell-based, luminescence, HEK293, GRIP1 co-expression, lit1-tk-luc | HEK293 ssDAF-12/GRIP1 lit1-tk-luc reporter; % of 3 µM dafachronic acid response | activation, % at 6.8 µM | 1% of 370,000 active;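 active means activation above the mean over all tested compounds plus 3 SD, cut at about 0.9% in these data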;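 further: 0% = DMSO-only wells and 100% = 3 µM delta7-dafachronic acid wells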
DAX1 inh-1 – DAX1 (NR0B1) inhibitors on StAR promoter, primary screen, cell-based, luminescence, SF-1 (NR5A1), full-length DAX-1. HEK293T StAR-luciferase reporter, SF-1/DAX-1 repression relief. inhibition, % at 6.8 µM. 1.1% of 370,000 active. AID 652010, 2013;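 active means inhibition above the mean over all tested compounds plus 3 SD, cut at about 3.6% in these data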;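 further: 0% = DAX-1 cells with DMSO and 100% = cells lacking DAX-1 with DMSO; higher inhibition means more luminescence from relief of DAX-1 repression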
DAX1 inh-2 – DAX1 (NR0B1) inhibitors, primary screen, cell-based, HEK293, Gal4-DAX1, luciferase luminescence. Nuclear receptor subfamily 0 group B member 1 (Homo sapiens), P51843. HEK293 Gal4-DAX1 luciferase reporter. inhibition, % at 6.75 µM. 0.99% of 340,000 active;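 active means inhibition above the mean over all tested compounds plus 3 SD, cut at about 4.2% in these data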;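 further: 0% = DAX1-transfected cells with DMSO and 100% = empty-vector control cells with DMSO; inhibition shows as a rise in luminescence from relieved DAX1 repression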
Target sequence (P51843 207-470 limits assumed): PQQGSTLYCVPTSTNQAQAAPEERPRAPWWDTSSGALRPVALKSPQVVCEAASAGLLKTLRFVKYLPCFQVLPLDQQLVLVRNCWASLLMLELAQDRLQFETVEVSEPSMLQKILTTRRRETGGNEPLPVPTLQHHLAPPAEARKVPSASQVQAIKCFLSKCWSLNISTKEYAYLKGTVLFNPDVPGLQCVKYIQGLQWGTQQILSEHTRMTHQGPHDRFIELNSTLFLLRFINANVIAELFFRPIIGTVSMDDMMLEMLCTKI
hgDAF-12 ag – H. glycines DAF-12 receptor agonists, primary screen, cell-based, luminescence, HEK293, GAL4 fusion, UAS-luciferase | Nuclear hormone receptor DAF-12 (Heterodera glycines), GAL4 fusion | HEK293 GAL4-hgDAF12 UAS-luciferase reporter, agonist luminescence; normalized to butyrate control | activation, % at 6.8 µM | 1.8% of 370,000 active | AID 687014, 2013;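 active means activation above a cutoff set at the mean of all screened compounds plus 3 SD, cut at about 10% in these data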;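 further: 0% = DMSO wells and 100% = sodium butyrate wells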
hcDAF-12 act – H. contortus DAF-12 nuclear receptor activators, primary screen, cell-based, luminescence, HEK293, lit1-tk-luc reporter. HEK293 hcDAF-12 lit1-tk-luc reporter; 0% DMSO, 100% Δ7-dafachronic acid. activation, % at 6.8 µM. 1.4% of 370,000 active. AID 652067, 2013;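 active means activation above the mean of all tested compounds plus 3 SD, cut at about 5.5% in these data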;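 further: 100% = response to 3 µM Δ7-dafachronic acid high control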
SMARCA2 act – SMARCA2 (BRM) function activators, primary screen, cell-based, luminescence, high throughput; 1% of 370,000 active; activation, % at 9.1 µM; MG213 cells, MMTV-luciferase reporter, dexamethasone, overnight; in the data active means activation above about 7.8%;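 further: 0% = vehicle wells and 100% = reference activator wells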
Active calls of the source: *; / = not tested or not shown. Rows were chosen to be rich in hits. Some 4.8% of all compounds tested hit in one or more screens of this group.

SMILES	ssDAF12 agonist	DAX1 inh-1	DAX1 inh-2	hgDAF-12 ag	hcDAF-12 act	SMARCA2 act
Cc1cccc(CCN2C(Nc3ccccc3)=NC[C@@H]2CC(C)C)c1	-1	0	6.7*	0	0	-1
O=[N+]([O-])c1ccc(/C=C/c2ccncc2)cc1	-2	0	0	0	-1	7.9*
Cc1ccc(C(=O)Nc2ccc(N3CCN(C(=O)c4cccs4)CC3)cc2)c(Cl)c1	-2	-1	-1	-3	-3	-2
COCCNC(=O)C(c1ccc(Cl)cc1)N(Cc1ccco1)C(=O)CCC(=O)Nc1ccccn1 (stereo not drawn)	-1	0	8.8*	3	2	-1
CN(CC(=O)NC1CC1)S(=O)(=O)c1cc(Cl)ccc1Cl	-1	0	-1	-2	0	-2
C#CCOC(=O)C[N+](C)(C)CC#Cc1ccccc1	-1	0	8.6*	6	-1	-4
Clc1ccc(Cl)c(-c2nn3c(COc4ccccc4)nnc3s2)c1	1.4*	0	1	0	2	-2
O=C(CSc1ncnc2c1cnn2-c1ccccc1)NC1CCCC1	0	1	1	2	5.7*	-2
S=C(NNC(=S)Nc1ccc(Cl)cc1)NNc1ccccc1	0	0	2	9	1	-3
Cc1ccc(-n2ncc3c(=O)n(CC(N)=O)cnc32)cc1C	-1	0	1	3	3	7
COc1ccc(N2CC(O)=C(c3nc(-c4ccccc4)cs3)C2=N)cc1	-1	0	-1	2	1	-4
O=C(CC1N=C(Cc2ccccc2)NNC1=O)N/N=C/c1ccc([N+](=O)[O-])cc1 (stereo not drawn)	-2	-2	1	3	2	-2
Cc1c(C(=O)N/N=C/c2ccoc2)cccc1[N+](=O)[O-]	-1	0	1	1	0	3
COc1cc2c(cc1CNC[C@H]1O[C@@H](n3cc(C)c(=O)[nH]c3=O)C[C@@H]1O)OCO2	-1	0	5.0*	1	1	-3
O=C(N/N=C/c1ccc(Br)s1)Nc1ccccc1	-1	1	0	11*	3	0
CC(/C=C/C=C/c1ccccc1)=N/NC(=O)c1ccc2c(c1)OCCO2	1.2*	1	0	4	3	5
O=C(Nc1ccc(F)cc1)C(c1ccccc1)N1CCN(C(=O)c2ccco2)CC1 (stereo not drawn)	-1	0	4.7*	-1	-2	-1
CCN(C(=O)CSC1=Nc2ccccc2C2CC=NN12)C1CCS(=O)(=O)C1 (stereo not drawn)	1	1	1	3	5.8*	1
O=C(Cc1cccc2ccccc12)NN=Cc1ccc2c(c1)CCC2	-1	0	1	2	0	-1
O=C(Nc1nc2ccccc2[nH]1)c1ccccc1F	-3	-2	-5	-11	-2	-6
Cc1cc(C(F)(F)F)nn1CC(=O)NCc1cccs1	-2	0	0	0	-1	-1
O=C(COc1ccc(S(=O)(=O)N2CCCC2)cc1)N1CCCCC1	-1	0	-1	-1	-2	0
COCCNC(=O)C(=O)NNS(=O)(=O)c1ccc2ccccc2c1	-1	0	0	1	-1	-1
Cc1ccc(CNC(=O)c2cc3c(-c4ccc(Cl)cc4)nn(C)c3s2)o1	1.6*	0	1	0	5	-3
CC(=O)c1ccc(-n2ccnc2)cc1	-2	0	2	0	-2	1
O=C(NC1CCCCC1)c1ccc(-c2cn[nH]c2)c2ccoc12	-1	1	/	13*	-1	5
